Values joined by “and” are separate entries in the source; they are usually repeats but may differ in a detail not shown here. Equal entries are not always repeated. Active and inactive are the calls of the source. Rule for the calls: active = hit-call score of the fitted dose curve at least 0.9, where 1 is the maximum; inactive = score below 0.9.
Columns and labels:
[1] = read-out: Interleukin-6 (IL6), IL6 (gene 3569); experiment: BSK_CASM3C_IL6: BioMAP Diversity Plus: CASM3C Assay for Interleukin-6 (IL6) Biomarker Activity for (AID 2283040); conditions: primary human coronary artery smooth muscle cells; actives raise or lower the signal
[2] = read-out: Tissue plasminogen activator (tPA), PLAT (gene 5327); experiment: BSK_BE3C_tPA: BioMAP Diversity Plus: BE3C Assay for Tissue plasminogen activator (tPA) Biomarker Activity (AID 2283041); conditions: primary human bronchial epithelial cells; actives raise or lower the signal
Outline: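 Gain- or loss-of-signal in tPA, measured by ELISA, derived by bidirectional fitting against DMSO. Cells: human primary bronchial epithelial; read at 24 h after chemical dosing.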

[3] = read-out: Interleukin-8 (IL8), CXCL8 (gene 3576); experiment: BSK_CASM3C_IL8: BioMAP Diversity Plus: CASM3C Assay for Interleukin-8 (IL8) Biomarker Activity (AID 2283042); conditions: primary human coronary artery smooth muscle cells; actives raise or lower the signal;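 note: IL-8 protein level quantified by ELISA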
[4] = read-out: Human Leukocyte Antigen - DR isotype (HLADR), HLA-DRA (gene 3122); experiment: BSK_CASM3C_HLADR: BioMAP Diversity Plus: CASM3C Assay for Human Leukocyte Antigen - DR isotype (HLADR) Biomarker Activity (AID 2283043); conditions: primary human coronary artery smooth muscle cells; actives raise or lower the signal;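 note: cell-surface HLA-DR protein level quantified by ELISA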
[5] = read-out: Macrophage colony-stimulating factor (MCSF), CSF1 (gene 1435); experiment: BSK_CASM3C_MCSF: BioMAP Diversity Plus: CASM3C Assay for Macrophage colony-stimulating factor (MCSF) Biomarker Activity (AID 2283044); conditions: primary human coronary artery smooth muscle cells; actives raise or lower the signal;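 note: M-CSF protein amount quantified by ELISA after 24 h exposure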
[6] = read-out: Low-density lipoprotein receptor (LDLR), LDLR (gene 3949); experiment: BSK_CASM3C_LDLR: BioMAP Diversity Plus: CASM3C Assay for Low-density lipoprotein receptor (LDLR) Biomarker Activity (AID 2283045); conditions: primary human coronary artery smooth muscle cells; actives raise or lower the signal;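 note: LDLR protein level on the cell surface quantified by ELISA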
[7] = read-out: Monocyte Chemoattractant Protein-1 (MCP1), CCL2 (gene 6347); experiment: BSK_CASM3C_MCP1: BioMAP Diversity Plus: CASM3C Assay for Monocyte Chemoattractant Protein-1 (MCP1) Biomarker Activity (AID 2283046); conditions: primary human coronary artery smooth muscle cells; actives raise or lower the signal;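 note: MCP-1 level quantified by ELISA 24 h after dosing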
[8] = BSK_CASM3C_Proliferation: Cell Proliferation Assessment in the BioMAP Diversity Plus: CASM3C Assay (AID 2283047); conditions: primary human coronary artery smooth muscle cells;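 note: sulforhodamine B total protein stain as relative cell number at 560 nm; sub-confluent cells exposed 48 h before staining; fitted both ways against DMSO so gain or loss of cell number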
[9] = read-out: Monokine induced gamma interferon (MIG), CXCL9 (gene 4283); experiment: BSK_CASM3C_MIG: BioMAP Diversity Plus: CASM3C Assay for Monokine induced gamma interferon (MIG) Biomarker Activity (AID 2283048); conditions: primary human coronary artery smooth muscle cells; actives raise or lower the signal;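 note: MIG protein level measured by ELISA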
[10] = read-out: serum amyloid A (SAA), SAA1 (gene 6288); experiment: BSK_CASM3C_SAA: BioMAP Diversity Plus: CASM3C Assay for serum amyloid A (SAA) Biomarker Activity (AID 2283049); conditions: primary human coronary artery smooth muscle cells; actives raise or lower the signal;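 note: SAA protein level quantified by ELISA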
[11] = BSK_CASM3C_SRB: Viability Assessment in the BioMAP Diversity Plus: CASM3C Assay (AID 2283050); conditions: primary human coronary artery smooth muscle cells;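 note: total protein by SRB staining as cytotoxicity measure in parallel cultures; cells exposed to compound for 24 h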
[12] = read-out: Thrombomodulin, THBD (gene 7056); experiment: BSK_CASM3C_Thrombomodulin: BioMAP Diversity Plus: CASM3C Assay for Thrombomodulin Biomarker Activity (AID 2283051); conditions: primary human coronary artery smooth muscle cells; actives raise or lower the signal;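 note: thrombomodulin protein level measured by ELISA 24 h after dosing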
[13] = read-out: Tissue Factor, F3 (gene 2152); experiment: BSK_CASM3C_TissueFactor: BioMAP Diversity Plus: CASM3C Assay for Tissue Factor Biomarker Activity (AID 2283052); conditions: primary human coronary artery smooth muscle cells; actives raise or lower the signal;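 note: cell surface tissue factor protein level read by ELISA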
[14] = read-out: Interferon-gamma inducible Protein 10 (IP10), CXCL10 (gene 3627); experiment: BSK_hDFCGF_IP10: BioMAP Diversity Plus: hDFCGF Assay for Interferon-gamma inducible Protein 10 (IP10) Biomarker Activity (AID 2283053); conditions: primary human foreskin fibroblasts; actives raise or lower the signal
Outline: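 Cells: human dermal foreskin fibroblasts. Exposure: 24 h post-dosing. Detection: IP-10 ELISA, with values expressed against DMSO controls and fitted in both directions.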

[15] = read-out: Urokinase-type plasminogen activator receptor (uPAR), PLAUR (gene 5329); experiment: BSK_CASM3C_uPAR: BioMAP Diversity Plus: CASM3C Assay for Urokinase-type plasminogen activator receptor (uPAR) Biomarker Activity (AID 2283054); conditions: primary human coronary artery smooth muscle cells; actives raise or lower the signal;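 note: cell-surface uPAR protein level quantified by ELISA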
[16] = read-out: Vascular cell adhesion molecule 1 (VCAM1), VCAM1 (gene 7412); experiment: BSK_CASM3C_VCAM1: BioMAP Diversity Plus: CASM3C Assay for Vascular cell adhesion molecule 1 (VCAM1) Biomarker Activity (AID 2283055); conditions: primary human coronary artery smooth muscle cells; actives raise or lower the signal;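 note: VCAM-1 protein level quantified by ELISA on the cells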
[17] = read-out: Collagen III, COL3A1 (gene 1281); experiment: BSK_hDFCGF_CollagenIII: BioMAP Diversity Plus: hDFCGF Assay for Collagen III Biomarker Activity (AID 2283056); conditions: primary human foreskin fibroblasts; actives raise or lower the signal
Outline: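 Response relative to DMSO, fitted in both directions, reflects ELISA-measured collagen III in human primary skin fibroblasts 24 h after compound addition.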

[18] = read-out: Epidermal growth factor receptor (EGFR), EGFR (gene 1956); experiment: BSK_hDFCGF_EGFR: BioMAP Diversity Plus: hDFCGF Assay for Epidermal growth factor receptor (EGFR) Biomarker Activity (AID 2283057); conditions: primary human foreskin fibroblasts; actives raise or lower the signal
Outline: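 Dosing human primary skin fibroblasts, then measuring surface EGFR by ELISA at 24 h, gives the endpoint; gains and losses relative to DMSO were fitted in both directions.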

[19] = read-out: Interleukin-8 (IL8), CXCL8 (gene 3576); experiment: BSK_hDFCGF_IL8: BioMAP Diversity Plus: hDFCGF Assay for Interleukin-8 (IL8) Biomarker Activity (AID 2283058); conditions: primary human foreskin fibroblasts; actives raise or lower the signal
Outline: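 Fibroblast monolayers (human foreskin, hDFCGF) received test chemical for 24 h before ELISA detection of IL-8; either increases or decreases relative to DMSO count as activity.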

[20] = BSK_hDFCGF_Proliferation: Cell Proliferation Assessment in the BioMAP Diversity Plus: hDFCGF Assay (AID 2283059); conditions: primary human foreskin fibroblasts;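 note: curves fitted for both rise and fall of signal versus DMSO baseline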
Outline: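 Total protein read at 560 nm after 0.1% SRB staining of TCA-fixed human skin fibroblasts, […]. Activity is fitted in both directions relative to DMSO as baseline.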

Measured: AC50

CC(=O)OC(C)(C)C1CC=C(C)CC1 (centres undefined)
active: [2] 27.7 µM | [4] 31.5 µM | [5] 35.3 µM | [7] 32.6 µM | [8] 29.6 µM | [11] 28.6 µM | [15] 31.7 µM | [16] 34.8 µM | [20] 18.5 µM
inactive: all other assays above

CCOC(=O)C=Cc1ccccc1
active: [13] 0.0239 µM
inactive: all other assays above

O=S(=O)(O)C(F)(F)C(F)(F)OC(F)(F)C(F)(F)F
active: [10] 44.9 µM and 20 µM
inactive: all other assays above

C=C(F)C(=O)OC(C(F)(F)F)C(F)(F)F
inactive: all assays above

c1ccc(Sc2ccccc2)cc1
active: [2] 20 µM | [4] 20 µM | [5] 14.9 µM | [10] 20 µM | [11] 29.8 µM | [13] 20 µM | [14] 29.3 µM | [16] 20 µM | [17] 29.9 µM | [20] 29.6 µM
inactive: [1] | [3] | [6] | [7] | [8] | [9] | [12] | [15] | [18] | [19]

CC(C)CCCC(C)(C)O
inactive: all assays above

O=C(c1ccc(OCCN2CCCCC2)cc1)c1c(-c2ccc(O)cc2)sc2cc(O)ccc12
active: [1] 20.1 µM | [2] 20 µM | [4] 26.1 µM | [6] 6.83 µM | [8] 23 µM | [11] 34.4 µM | [14] 32.2 µM | [15] 33.4 µM | [17] 14.8 µM | [18] 9.63 µM | [19] 33.7 µM | [20] 7.34 µM
inactive: [3] | [7] | [9] | [10] | [12] | [13] | [16]

C[C@]12CC[C@@H]3c4ccc(O)cc4CC[C@H]3[C@@H]1CC[C@@H]2O
active: [5] 3.24 µM | [8] 13.4 µM | [9] 12.2 µM | [17] 20 µM | [20] 22.8 µM
inactive: all other assays above

C=C(C)C(=O)OCCC(F)(F)C(F)(F)C(F)(F)C(F)(F)C(F)(F)C(F)(F)C(F)(F)C(F)(F)F
inactive: all assays above

c1ccc2c(c1)-c1ccc3ccc4cccc5cc-2c1c3c45
inactive: all assays above

CC(=O)CCC=C(C)CCC=C(C)C
active: [8] 0.197 µM | [16] 25.4 µM | [20] 31.3 µM
inactive: all other assays above

— PubChem BioAssay (EPA / NIEHS)
